Source: PubChem BioAssay AID686979 (National Center for Advancing Translational Sciences (NCATS), 2013)
Hit rate of the full screen: of about 420,000 compounds, about 50,000 (12%) were called active. Another 26% or so got no clear call; they are omitted. The list comes from a sample in which actives are over-represented; it also holds similar structures and randomly drawn compounds. Values without a mark were called inactive. The call rests on the fitted dose curve; in most records, active means well fitted inhibition curve with a large enough effect; inconclusive means small, poorly fitted or top-dose-only effect; inactive means flat fitted curve, though single readings scatter.

Test: qHTS for Inhibitors of human tyrosyl-DNA phosphodiesterase 1 (TDP1): qHTS in cells in presence of CPT; further: nearly all actives have a fitted effect of over 55% in size
Conditions: chicken DT40 Tdp1-/-;hTDP1 cells + 20 nM CPT, ATP luminescence, 48 h; series mostly up to 46.2 µM; activity change, negative = growth inhibition: at the top concentration
In short: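 Chicken DT40 Tdp1-/- cells complemented with human TDP1, 400 cells/well, exposed to compounds plus 20 nM camptothecin for at least 48 h at 37 C; viability read as ATP content by CellTiter-Glo luminescence.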
On the % scale 0 is the no-effect control and ±100 the full control effect; potency means the concentration at half of the fitted maximal effect.

| SMILES | activity change, negative = growth inhibition | Potency |
| --- | --- | --- |
| Cc1cc(C)nc(SCc2nnc(SCC(=O)Nc3ncc(C)s3)n2Cc2ccco2)n1 | -21.2% |  |
| Cc1ccc(N2CC(C(=O)Nc3ccc(S(=O)(=O)N4CCCC4)cc3)CC2=O)cc1C (stereo unspecified) | -24.4% |  |
| O=C(CCN1C(=O)c2ccncc2C1=O)Nc1cc(F)ccc1F | -2.86% |  |
| O=C(CNC(=O)c1ccccc1F)OCC(=O)c1c[nH]c2ccccc12 | -1.48% |  |
| Cc1ccc2nc(COc3cccc(NC(=O)c4ccccc4Cl)c3)cc(=O)n2c1 | -18.6% |  |
| CC1COc2ccccc2N1C(=O)c1cccnc1Cl (stereo unspecified) | -2.09% |  |
| COc1cc(/C=C2\C(=N)N3N=C(CC(=O)N4CCOCC4)SC3=NC2=O)cc(OC)c1OC | -6.19% |  |
| N#Cc1ccc(-c2nc3c(Cl)cc(C(F)(F)F)cn3c2Cc2ccccc2C(F)(F)F)cc1 | -1.15% |  |
| COc1ccc(CNS(=O)(=O)c2ccc(-c3cnc(C4CC4)o3)cc2)cc1 |  | 14.6 µM (active) |
| CC(=O)c1cc(C#N)c(N2CCCCC2)nc1C | -24.1% |  |
| COc1ccc(NC(=O)c2ccccc2CC[N+](=O)[O-])cc1 | 2.49% |  |
| COc1ccc(OC)c(-n2nnc3c(sc4nc(C)c(Br)c(C)c43)c2=O)c1 | -1.52% |  |
| CC(C)Cc1cc(C(=O)NCCc2ccccc2)no1 | -26.4% |  |
| Nc1nc(SCC(=O)Nc2cc(C(F)(F)F)ccc2Cl)[nH]c(=O)c1NC(=O)c1ccco1 | 2.93% |  |
| CCOC(=O)c1c(NC(=O)CCl)sc(C(=O)N(CC)CC)c1C |  | 13 µM (active) |
| CC(C)(C)CN1C(=O)C(=O)NC[C@H]1Cc1cccc2ccccc12 | -9.63% |  |
| CSC(=S)N/N=C/c1c[nH]c2ccccc12 |  | 0.651 µM (active) |
| CCNC(=S)N1CCN(CCN=CC2=C(O)CC(C)(C)CC2=O)CC1 | 3.82% |  |
| CC(C)(Oc1ccc(Cl)cc1)C(=O)OCC(=O)NCCc1ccc(S(N)(=O)=O)cc1 | -16.8% |  |
| Cc1cccc(C)c1NC(=O)C1CCCN1C(=O)OC(C)(C)C (stereo unspecified) |  | 11.6 µM (active) |
| O=S(=O)(Nc1ccc2ccccc2c1)N1CCCCC1 | -17% |  |
| C=O | 10.9% |  |
| O=C(NC1(C(F)(F)F)NC(=O)N(Cc2cccnc2)C1=O)c1ccccc1Cl (stereo unspecified) | -1.49% |  |
| CCC(CC)NC(=O)CSc1nnc(-c2c[nH]c3ccccc23)o1 | -16.9% |  |
| O=C1c2ccccc2-c2ccccc2NC1O (stereo unspecified) | 11.2% |  |
| Cc1cc2nc(NC(=O)c3ccc(S(=O)(=O)N4CCOCC4)cc3)sc2cc1C | -6.36% |  |

| SMILES | activity change, negative = growth inhibition | Potency |
| --- | --- | --- |
| CCOC(=O)c1c(NC(=O)COc2cc(C)ccc2C(C)C)sc(C)c1C | -14.5% |  |
| COc1ccc(/C=N/NC(=O)c2ccccc2)cc1OS(=O)(=O)c1ccccc1 | -71.7% |  |
| COc1ccc(N2CC(C(=O)NCCN3C(=O)S/C(=C\c4cccnc4)C3=O)CC2=O)c(OC)c1 (stereo unspecified) | -2.78% |  |
| CCOc1ccc(NC(=O)CN(C)C(=O)CSc2ccccc2)cc1OCC | -19.4% |  |
| CC1CCc2sc(C(=O)NCC(c3ccco3)N3CCCCC3)cc2C1 (stereo unspecified) |  | 16.4 µM (active) |
| O=c1[nH]c2cc(Br)ccc2n2cccc12 | -22.2% |  |
| c1ccc2c(c1)CSc1sccc1C2=C1CCNCC1 |  | 20.6 µM (active) |
| CC1CCCN(C(=O)CN2C(=O)c3ccccc3S2(=O)=O)C1 (stereo unspecified) | -12.1% |  |
| O=C(Nc1c(-c2ccc(F)cc2)nc2ccccn12)c1cccc(F)c1 |  | 20.6 µM (active) |
| O=C(CN1C(=O)NC2(CCCC2)C1=O)Nc1cc(C(F)(F)F)ccc1N1CCOCC1 | 5.6% |  |
| Nc1cccc(OCCCCCOc2cccc(N)c2)c1 | -17.9% |  |
| O=c1[nH]c2ccc(S(=O)(=O)N3CCCC3)cc2[nH]1 | -16.4% |  |
| CCN1C(=O)[C@H]2[C@@H](c3ccccc3)N[C@]3(CCCN(Cc4ccc(C)cc4)C3=O)[C@H]2C1=O | -10.5% |  |
| Cc1ccc(S(=O)(=O)/N=C2\C=C(NS(=O)(=O)c3ccc(C)cc3)C(=O)c3ccccc32)cc1 |  | 23.1 µM (active) |
| O=C(c1cc(C(=O)N2CCN(c3ccc(F)cc3)CC2)cc([N+](=O)[O-])c1)N1CCN(c2ccc(F)cc2)CC1 |  | 8.2 µM (active) |
| COc1ccc(C(=O)c2oc3ccccc3c2NC(=O)COc2cccc(C)c2)cc1 | -10.2% |  |
| CCc1nnc(NC(=O)c2ccco2)s1 | -0.358% |  |
| CCc1cc2c(NC(Cc3ccccc3)C(=O)O)ncnc2s1 (stereo unspecified) | -3.93% |  |
| CCCCN(CC)CCCNC(=O)c1ccc(CSc2nc3ccncc3[nH]2)cc1 | -5.2% |  |
| Cc1ccc(S(=O)(=O)N2C[C@]3(O)C[C@@H]4C(=O)N(c5ccccc5)C(=O)[C@@H]4C[C@]3(OC(=O)NC3CC3)C2)cc1 | -5.7% |  |
| COCCNc1ncnc2c1nc1n2CCCC1 | -12.6% |  |
| O=c1[nH]c2ccccc2n2c(-c3ccccc3)nnc12 |  | 20.6 µM (active) |
| COc1ccc(C(=O)COC(=O)c2ccc([N+](=O)[O-])s2)cc1OC | -14.7% |  |
| Cc1nnc(SC(C)C(=O)c2c[nH]c3ccccc23)n1C1CC1 (stereo unspecified) |  | inactive |
| COc1ccc(-c2cc(NC=O)c3ncc(-c4cccc(C(=O)N(C)C)c4)n3c2)c(OC)c1 |  | 23.1 µM (active) |
